A number with no mark means an inactive call. The source made the active and inactive calls. Calls come from the whole dose curve; as a rule, active = well fitted inhibition curve with a large enough effect; inconclusive = small, poorly fitted or top-dose-only effect; inactive = flat fitted curve, though single readings scatter.

For this assay, the system named is Nanoluciferase (engineered Oplophorus gracilirostris luciferase). Description: Primary Nanoluciferase (NLuc) qHTS assay for identification of artifact compounds. (AID 1845222).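 Note: NLuc secreted into diluted conditioned medium of S16 cells; 0% = DMSO and -100% = no enzyme.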 The conditions noted are these: NLuc-conditioned medium, Nano-Glo luminescence, 5 min; series mostly up to 54.1 µM. Summed up: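 qHTS format, against NLuc in S16 cell-conditioned medium. Nano-Glo substrate 1:100 was added after 15 min at room temperature. Luminescence was taken after a further 5 min.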
`COC1CC(OC2CCC3(C)C(=CCC4C3CCC3(C)C(C(C)OC5OC(COC6OC(CO)C(O)C(O)C6O)C(O)C(O)C5O)CCC43O)C2)OC(C)C1OC1OC(C)C(O)C(OC)C1O` (configuration not stated): the activity, negative = inhibition was 2.42% [at 11.6 µM].
With `C[C@@]1(C(=O)O)CC[C@]2(C)CC[C@]3(C)C4=CC(=O)c5cc(O)c(O)cc5[C@]4(C)CC[C@@]3(C)[C@@H]2C1`, the result was inactive.
With `COC(=O)C12C(=O)C(C)(O)C(=O)C1(C)C(C)=CC1C34CCC(OC3=O)C(C)(CO)C4CCC12C` (configuration not stated), the call was inactive.
On the same count and under the same terms, under `CC(C)=C1CC[C@]23CO[C@H](C2)[C@@](O)(C(=O)O)CCC13` (some centres not stated) stands “inactive”; under `COC1CC(OC2CCC3(C)C(CCC4C3CCC3(C)C(C5=CC(=O)OC5)C(OC(C)=O)CC43O)C2)OC(C)C1OC1OC(CO)C(O)C(O)C1O` (configuration not stated), “inactive”.
Turning to `COC1CC(=O)C23C(=O)NC(CC(C)C)C2C(C)=C(C)C(OO)C3/C=C(\C)CCC(O)C1O` (configuration not stated), the call was inactive.
As for `CC1C/C=C/C(O)C(O)CC/C=C/c2cc(O)cc(O)c2C(=O)O1` (configuration not stated), the call was inactive.
`C=CC(C)(O)CC/C=C(\C)C(=O)O[C@H]1[C@H](O)[C@@H](CO)O[C@@H](OC(=O)[C@]23CCC(C)(C)CC2C2=CCC4[C@@]5(C)CC[C@H](O[C@@H]6O[C@H](CO[C@@H]7OC[C@H](O)[C@H](O)[C@H]7O[C@@H]7OC[C@@H](O)[C@H](O)[C@H]7O)[C@@H](O)[C@H](O)[C@H]6O)C(C)(C)C5CC[C@@]4(C)[C@]2(C)CC3)[C@@H]1OC1OC(C)C(O[C@@H]2OC[C@@H](O)[C@H](O[C@@H]3OC[C@@H](O)[C@H](O)[C@H]3O)[C@H]2O)C(O)C1O` (some centres not stated): the activity, negative = inhibition is 1.73% [at 11.6 µM].
In the case of `COC1C(O)C(OC2CCC3(C=O)C(CCC4C3CCC3(C)C(C5=CC(=O)OC5)CCC43O)C2)OC(C)C1OC1OC(CO)C(O)C(O)C1O` (configuration not stated), the call was inactive.
In the case of `COC1CC(O[C@H]2CC[C@@]3(C)C(=CCC4C3C(O)[C@@H](O)[C@]3(C)[C@@H](C(C)=O)CC[C@]43O)C2)OC(C)C1OC1CC(OC)C(OC2OC(C)C(O)C(O)C2O)C(C)O1` (some centres not stated), the activity, negative = inhibition is 4.68% [at 11.6 µM].
`CC(N)Cc1c[nH]c2ccccc12` (configuration not stated): the compound was called inactive.
`CC(C)(C)c1cc(C(C)(C)C)c2c(c1)C(O)(C(F)(F)F)C(=O)O2` (configuration not stated): the call was inactive.
In the case of `CC[C@H]1CN2CC[C@H]1C[C@@H]2[C@@H](O)c1ccnc2ccc(OC)cc12`, the call was inactive.
On to `C=C(C)[C@H]1O[C@H]2CC[C@@]3(C)[C@@](O)(CC[C@H]4[C@@H]5OC(C)(C)[C@H]6C[C@@H]7C(=C)Cc8c(Cl)cc9[nH]c(c5c9c8[C@@]76O)[C@@]43C)[C@]23O[C@@H]3[C@H]1O`, for which the compound was called inactive.
For `COC1C(O)C(C)OC(OC2C(CO)O[C@@H](O[C@@H]3CC4CCC5C(CC[C@]6(C)[C@@H](C7=CC(=O)OC7)CC[C@]56O)[C@@]4(C)[C@H](O)C3)C(O)C2O)C1O` (some centres not stated), the compound was called inactive.
Turning to `CCc1[nH]c2ccc(OC)cc2c1CCN(C)C`, the call was inactive.
Consider `CCC1NC(=O)C2C(Cl)C(Cl)CN2C(=O)C(C(C)O)NC(=O)CC(c2ccccc2)NC(=O)C(CO)NC1=O` (configuration not stated), for which the compound was classed as inactive.
`CC(=O)OC1CC(O)C2(C)C(CC(OC(C)=O)C3(C)C2CCC2(C)C(c4ccoc4)C(=O)C4OC423)C1(C)C` (configuration not stated): the compound was classed as inactive.
Consider `CN1CCCC1CCOC(c1cc2nccc(C(=O)O)c2[nH]1)c1ccccc1Cl` (configuration not stated), for which the compound was classed as inactive.
For `CC(=O)OC1CC(O)C(C)(C)C2CC(OC(C)=O)C3(C)C(CCC4(C)C(c5ccoc5)C(=O)C5OC543)C12C` (configuration not stated), the call was inactive.
Consider `COC1=CC(=O)O[C@@H](CCc2ccccc2)C1`, for which the compound was classed as inactive.
As to `CC1=C2C[C@H]3[C@@H](CC=C4C[C@@H](O)CC[C@@]43C)[C@@H]2CC[C@]12O[C@@H]1C[C@H](C)CN[C@H]1[C@H]2C`, the compound was classed as inactive.
Turning to `CC(C)(O)[C@H]1O[C@H]2CC[C@@]3(C)[C@@](O)(CC[C@H]4Cc5c([nH]c6ccccc56)[C@@]43C)C2=CC1=O`, the compound was called inactive.
On to `OCCCCC#Cc1cncc(OC[C@@H]2CCN2)c1`, for which the outcome was inactive.
Take `C[C@]12CC[C@@H](O)C[C@H]1CC[C@@H]1[C@@H]2CC[C@]2(C)C(=O)CC[C@@H]12`: the call was inactive.
As for `CC(=O)OC12C(O)C(C)C3(O)C4C=C(C)C(=O)C4CC(CO)=CC3C1C2(C)C` (configuration not stated), the call was inactive.
As to `COc1ccccc1CN[C@H]1C2CCN(CC2)[C@H]1C(c1ccccc1)c1ccccc1`, the outcome was inactive.
Regarding `CCCCCCn1c(=O)c(C(=O)Nc2ccc(C(=O)OCCC)cc2)c(O)c2ccccc21`, the activity, negative = inhibition was 1.06% [at 11.6 µM].
For `COC1=CC(=O)O[C@@H](/C=C/c2ccccc2)C1`, the compound was called inactive.
Still for that read-out and setting: under `CCCN1CCO[C@H]2c3cc(O)ccc3OC[C@@H]21` stands “inactive”; under `COc1cc(C(=O)O[C@H]2[C@@H]3C=CO[C@@H](O[C@@H]4O[C@H](CO)[C@@H](O)[C@H](O)[C@H]4O)[C@@H]3[C@@]3(CO)O[C@@H]23)ccc1O`, “inactive”.
As to `CCN1C[C@]2(COC)[C@H](O)C[C@H](OC)[C@]34[C@@H]5C[C@]6(O)[C@H](OC(=O)c7ccccc7)[C@@H]5[C@@](O)([C@H]([C@H](OC)[C@H]23)[C@@H]14)[C@@H](O)[C@@H]6OC`, the compound was called inactive.
Still for that read-out and setting: then `C[C@H](NC(=O)Cc1cc(F)cc(F)c1)C(=O)N[C@@H]1N=C(c2ccccc2)c2ccccc2N(C)C1=O`, with “inactive”.
As for `C1=C2CCCN[C@H]2[C@@H]2C[C@H]1[C@H]1CCCCN1C2`, the compound was called inactive.
`C[C@@H]1C(=O)O[C@H]2[C@H](O)[C@@]34[C@@H]5OC(=O)[C@@]3(O[C@@H]3OC(=O)[C@@H](O)[C@@]34[C@H](C(C)(C)C)[C@H]5O)[C@@]12O`: the result was inactive.
Still for that read-out and setting: then `COC(=O)C1(C)CCC(O)C2(C)c3cc(O)c(C(C)C)cc3C(O)C(OC(C)=O)C12` (configuration not stated), with “inactive”; and `CN1C(=O)c2ccccc2NC(=O)[C@]12O[C@@H]2c1ccccc1`, with “inactive”.
